Reference: PubChem BioAssay AID624330 (Southern Research Specialized Biocontainment Screening …, 2012)
Hit rate of the full screen: of about 340,000 compounds, about 2,100 (0.62%) were called active.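 The calls were made as follows: active = first-screen hits whose inhibition reached a set limit at any dose in the follow-up dose series; inconclusive = inhibition above the set first-screen limit but never retested; inactive = the rest.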 These entries were drawn from the full list. Entries with a potency or affinity are not part of this list.

Biological target: Rac GTPase-activating protein 1 (Homo sapiens) (UniProt Q9H0H5)
Sequence (Q9H0H5 whole entry, looked up): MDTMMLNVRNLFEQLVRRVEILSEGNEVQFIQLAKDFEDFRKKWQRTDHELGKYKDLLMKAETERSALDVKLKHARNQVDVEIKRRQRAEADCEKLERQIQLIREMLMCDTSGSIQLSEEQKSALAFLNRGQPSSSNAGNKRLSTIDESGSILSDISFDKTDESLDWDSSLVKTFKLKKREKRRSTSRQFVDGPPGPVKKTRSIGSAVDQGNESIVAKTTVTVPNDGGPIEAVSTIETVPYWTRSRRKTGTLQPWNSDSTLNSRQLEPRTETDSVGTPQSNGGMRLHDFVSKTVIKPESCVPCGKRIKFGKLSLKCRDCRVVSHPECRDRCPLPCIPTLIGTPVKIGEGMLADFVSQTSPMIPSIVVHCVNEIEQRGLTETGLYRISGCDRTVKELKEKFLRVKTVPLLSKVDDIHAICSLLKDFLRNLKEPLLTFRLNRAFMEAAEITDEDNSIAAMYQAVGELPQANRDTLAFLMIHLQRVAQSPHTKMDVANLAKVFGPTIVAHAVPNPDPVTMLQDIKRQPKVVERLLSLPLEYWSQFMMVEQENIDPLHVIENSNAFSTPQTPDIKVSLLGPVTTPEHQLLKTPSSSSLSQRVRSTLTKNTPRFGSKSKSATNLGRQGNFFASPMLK
Test: blockers of MgcRacGAP-driven Rac1 GTP hydrolysis – biochemical, ADP Hunter fluorescence, primary and confirmatory, confirmation (AID 624330);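 also: fluorescence reports GDP produced by GAP-driven GTP hydrolysis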
Settings: MgcRacGAP-stimulated Rac1 GTP hydrolysis, at 30 µM, stronger effect = higher value, GST-tagged Rac1 F28L mutant substrate

inhibition, inactive:
O=C(CCCn1c(=O)c2sccc2n(CC(=O)OCc2ccccc2)c1=O)NCc1ccco1 6.92%, O=C(NCc1nnc2c(C(F)(F)F)cc(Cl)cn12)c1cccnc1 9.23%, CC(OC(=O)Cc1ccsc1)C(=O)Nc1ccc(C(N)=O)cc1 (stereo not drawn) 2.18%, O=C(NC(=S)N(Cc1ccccc1)c1ccccn1)C1CCCCC1 7.13%, COc1ccccc1NC(=O)NCc1ccccc1F 5.13%, O=C(c1ccccc1)N1CCCC(C(=O)N2CCCCCC2)C1 (stereo not drawn) -4.85%, CCCn1ccc2c(OCC(=O)Nc3ccc(NC(C)=O)cc3)cccc2c1=O -3.32%, O=C(c1cc(Cl)ccc1OCc1ccccc1)N1CCOCC1 6.74%, CC(Oc1ccccc1)C(=O)NNC(=O)c1ccccn1 (stereo not drawn) 3.78%, COc1ccc([C@H]2CC(=O)C=C(c3ccccc3-c3ccccc3)C2)cc1 0.94%, CCCC/C(O)=C1\C(=O)CC(C)(C)CC1=Nc1ccc(OC)cc1 3.47%, O=C(Nc1ccc(F)cc1)Nc1nnc(Cc2ccccc2)s1 2.79%, COc1ccc(/C=N/NC(=O)CCc2n[nH]c(=O)[nH]c2=O)cc1OC 4.75%, COc1cc(/C=N/NC(=O)C(C)Nc2n[nH]c(=O)[nH]c2=O)cc(OC)c1O (stereo not drawn) 11.1%, CCOc1cc(/C=N/NC(=O)COc2nc(C)cc(COC)c2C#N)ccc1O 16.6%, COc1ccc(/C=N/NC(=O)CNc2n[nH]c(=O)[nH]c2=O)cc1OC 10.5%, COc1cc(/C=N/NC(=O)CCc2c(C)n[nH]c2C)ccc1O 3.71%, COc1ccc(C=NNC(=O)CCCC(=O)NN=Cc2ccc(OC)c(OC)c2)cc1OC 2.12%, COc1cc(/C=N/NC(=O)CSc2cc(C)c(Br)cc2C)ccc1O 15.9%, COc1cc(/C=N/NC(=O)c2cc(-c3ccccc3)nc3ccccc23)ccc1O 21.3%, CC(=O)c1ccc2ccccc2c1OC(=O)c1ccncc1 6.45%, CSc1sc(-c2ccnc(SCC(=O)C(C)(C)C)n2)c2c1C(=O)CC(C)(C)C2 13.4%, CCn1c(SCC(=O)Nc2ccc(F)cc2)nc2ccccc2c1=O 0.4%, Cc1ccc(C(=O)N2CCC(C(=O)NCc3ccco3)CC2)cc1 5.06%, COc1cc(OC)cc(C(=O)Nc2ncn[nH]2)c1 6.96%, O=C1C2C3C=CC(CC3)C2C(=O)N1/N=C/c1ccccc1O (stereo not drawn) 3.85%, COc1ccc(/C=N/N2C(=O)c3ccccc3C2=O)cc1 -3.67%, O=C1c2ccccc2C(=O)N1N=Cc1ccc2c(c1)OCO2 5.49%, O=C1C2C3C=CC(CC3)C2C(=O)N1/N=C/c1ccc(O)cc1 (stereo not drawn) 1.46%, COc1cc(/C=N/N2C(=O)C3C4c5ccccc5C(c5ccccc54)C3C2=O)ccc1O (stereo not drawn) 4.88%, O=C1c2ccccc2C(=O)N1/N=C/c1ccc(O)c(O)c1O -97.2%, CC(NC(=O)C1CC(=O)N(c2ccc3c(c2)OCCO3)C1)c1ccccc1 (stereo not drawn) 10.6%, C/C(=N\NC(=O)C(c1ccncc1)N1CCOCC1)c1ccc(Br)cc1 (stereo not drawn) 5.86%, Cc1cccc(NC(=O)CN2C(=O)N/C(=C/c3cc(C)n(-c4cccnc4)c3C)C2=O)c1 -10.6%, COc1ccccc1C(CNC(=O)c1cccc(S(=O)(=O)N2CCCc3ccccc32)c1)N(C)C (stereo not drawn) 4.28%, Cc1cc(C)nc(NS(=O)(=O)c2ccc(NC(=S)NC(=O)C(C)(C)C)cc2)n1 8.49%, CC(=O)N1CCc2cc(S(=O)(=O)NCCCOC(C)C)ccc21 2.11%, CC(=O)c1ccc(S(=O)(=O)N2CCC3(CC2)CC(=O)c2ccccc2O3)cc1 14.3%, O=S(=O)(c1cccs1)N1CCN(c2ccccc2Cl)CC1 1.05%, CC(=O)Nc1ccc(NC(=O)Cn2cnc3c(nnn3Cc3ccc(F)cc3)c2=O)cc1 1.41%, c1ccc2cc(OCCOCCOc3ccc4ccccc4c3)ccc2c1 -0.76%, CN(C)CCOc1ccc2ccccc2c1 25.2%, CC1=C(C)CC2(SC1)C(=O)N(c1ccccc1)N=C2N (stereo not drawn) 15%, CC[C@@H](C)[C@@H](C(=O)N1CCN(C(=O)OC(C)(C)C)CC1)n1cc(CCCCNC(=O)OC(C)(C)C)nn1 7.52%, Cn1c(-c2ccc3c(c2)OCO3)cnc1NCc1ccc(Cl)cc1 27.4%, Cc1ccc(CNc2ncc(-c3ccc4c(c3)OCO4)n2C)cc1 30.1%, Cn1c(-c2ccc3c(c2)OCO3)cnc1NCc1ccccc1 30.7%, COc1ccc(-c2cnc(NCc3cc4c(cc3[N+](=O)[O-])OCO4)n2C)cc1 28.1%, Cn1c(-c2ccc3c(c2)OCO3)cnc1NCc1cccc(O)c1 26.8%, Cn1c(-c2ccc(F)cc2)cnc1NCc1cc2c(cc1[N+](=O)[O-])OCO2 27.6%, COc1ccccc1N1CCN(S(=O)(=O)c2ccc(NC(C)=O)cc2)CC1 7.69%, Cc1c(-c2ccccc2)nc2ccccc2c1C(=O)Oc1ccc([N+](=O)[O-])cc1 -7.74%, Cc1ccc(S(=O)(=O)N2CC3(O)CN(C(=O)OC(C)C)N(C(=O)OC(C)C)CC3(OC(=O)NC3CCCC3)C2)cc1 (stereo not drawn) 9.25%, CC(=O)Nc1ccc(S(=O)(=O)NNC(=O)c2ccc([N+](=O)[O-])cc2)cc1 1.83%, COC(=O)CN1C(=O)C(O)(CC(=O)c2ccccc2)c2ccccc21 (stereo not drawn) 9.4%, CC(C)(C)OC(=O)NCCCCCNC(=O)c1nc[nH]c1C(=O)NCC(=O)OCc1ccccc1 5.97%, CCN(CC1COc2ccccc2O1)C(=O)CN1C(=O)NC(C)(c2ccccc2)C1=O (stereo not drawn) 1.68%, NC(=O)c1ccc(NC(=O)COC(=O)c2cccc(Oc3ccccc3)c2)cc1 -3.55%
